Reference: PubChem BioAssay AID2205 (University of Pittsburgh Molecular Library Screening Center, 2009)
Among all 200,000 compounds or so, about 1,600 (0.8%) were called active.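 How the source made its calls: active means plate Z-score above 3 for both tubulin-high and condensed-nucleus cell shares, with cell loss under 80%, at 10 µM; inactive means the rest, inconclusive results apart.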 This excerpt belongs to a sample that is enriched for actives.

Experiment: microtubule stabilizers in HeLa cells, primary screen, imaging, high-content imaging (AID 2205);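 on % tubulin-high responders: anti alpha tubulin signal scored within the nucleus-defined area of each cell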;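 on toxicity: 0% = mean cell density of plate MIN control wells and 100% = no cells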
Conditions: HeLa tubulin immunostaining HCS, 24 h, at 10 µM; % Hoechst-high responders: measured here: nuclear condensation Hoechst responders, stronger effect = higher value, share of cells brighter than vehicle mean+2SD; % tubulin-high responders: stronger effect = higher value, share of cells brighter than vehicle mean+2SD; toxicity: measured here: cytotoxicity by cell density

**Q.** Which results are given for `Cc1ccc(S(=O)(=O)NC(=O)N2CCCC(C)(C)C2)cc1`?
**A.** % Hoechst-high responders: 0.922%; % tubulin-high responders: 1.38% (inactive); toxicity: 2.22%

**Q.** With `Fc1c(F)c(C(F)(F)F)c(F)c(F)c1N1CCN(c2ccc3nnc(C(F)(F)F)n3n2)CC1` as the compound, how does the % Hoechst-high responders read?
**A.** 7.05%

**Q.** And the % tubulin-high responders?
**A.** 6.71% (active)

**Q.** And the toxicity?
**A.** 8.52%

**Q.** With `CCCCCCCCCCOC(=O)C[N+](C)(C)CC1CCCCC1O` (stereo unspecified) as the compound, how does the % Hoechst-high responders read?
**A.** 2.44%

**Q.** What about the % tubulin-high responders of the same compound?
**A.** 1.85% (inactive)

**Q.** And the toxicity?
**A.** 7.67%

**Q.** For `C/C(CCC(=O)OC[C@H]1O[C@H](C#Cc2ccccc2)C=C[C@@H]1Oc1ccc(C)cc1)=N\OC[C@@H](O)[C@H]1O[C@@H]2OC(C)(C)O[C@@H]2[C@H]1O`, which % Hoechst-high responders is on record?
**A.** 2.47%

**Q.** What about the % tubulin-high responders of the same compound?
**A.** 2.74% (inactive)

**Q.** And the toxicity?
**A.** 9.27%

**Q.** Which % Hoechst-high responders does the source give for `CCN1CCN(C(=O)c2ccccc2N(C)S(=O)(=O)c2ccc(C)cc2)CC1` here?
**A.** 1.51%

**Q.** What about the % tubulin-high responders of the same compound?
**A.** 2.85% (inactive)

**Q.** And the toxicity?
**A.** 4.04%

**Q.** Which results are given for `CCC1(CC)Cc2ccccc2-c2nc3ccccc3c(=O)n21`?
**A.** % Hoechst-high responders: 1.65%; % tubulin-high responders: 4.36% (inactive); toxicity: 6.77%

**Q.** With `N=C1C(c2nc3ccccc3s2)=C(O)CN1NC(=O)c1ccc([N+](=O)[O-])cc1` as the compound, how does the % Hoechst-high responders read?
**A.** 1.37%

**Q.** What about the % tubulin-high responders of the same compound?
**A.** 9.65% (inactive)

**Q.** And the toxicity?
**A.** 4.7%

**Q.** With `Cc1ccc2nc(-c3ccncc3)cc(C(=O)Nc3ccc4c(c3)OCCO4)c2c1` as the compound, how does the % Hoechst-high responders read?
**A.** 4.59%

**Q.** What about the % tubulin-high responders of the same compound?
**A.** 3.49% (inactive)

**Q.** What about the toxicity of the same compound?
**A.** 10%

**Q.** What does the source list for `Cc1ccc(S(=O)(=O)CCC(=O)OCc2ccccc2)cc1`?
**A.** % Hoechst-high responders: 1.72%; % tubulin-high responders: 4.05% (inactive); toxicity: 4.99%

**Q.** Which % Hoechst-high responders does the source give for `CCOC(=O)c1cnc2ccc(F)cc2c1Nc1ccc2c(c1)OCCO2` here?
**A.** 3.26%

**Q.** And the % tubulin-high responders?
**A.** 2.38% (inactive)

**Q.** And the toxicity?
**A.** 9.58%

**Q.** For `Cc1cccc(-c2ncc(CN3CCC(CO)(CCCc4ccccc4)CC3)cn2)c1`, which % Hoechst-high responders is on record?
**A.** 2.55%

**Q.** What about the % tubulin-high responders of the same compound?
**A.** 2.1% (inactive)

**Q.** And the toxicity?
**A.** 2.96%

**Q.** With `O=C(Nc1ccn(Cc2ccccc2)n1)c1n[nH]c([N+](=O)[O-])c1Cl` as the compound, how does the % Hoechst-high responders read?
**A.** 13.3%

**Q.** And the % tubulin-high responders?
**A.** 9.59% (active)

**Q.** And the toxicity?
**A.** 24.4%

**Q.** For `Cc1cc(NC(=O)CSc2nc(C(C)C)nc3sc4c(c23)CCC(C)C4)no1` (stereo unspecified), which % Hoechst-high responders is on record?
**A.** 2.02%

**Q.** What about the % tubulin-high responders of the same compound?
**A.** 5.74% (inactive)

**Q.** What about the toxicity of the same compound?
**A.** 9.29%

**Q.** Which % Hoechst-high responders does the source give for `O=C1CC(=O)Nc2cc(S(=O)(=O)N3CCN(c4cccc(C(F)(F)F)c4)CC3)ccc2N1` here?
**A.** 10.2%

**Q.** What about the % tubulin-high responders of the same compound?
**A.** 22.1% (active)

**Q.** What about the toxicity of the same compound?
**A.** 36.8%

**Q.** With `Oc1ccc(Cl)cc1/C=N/c1nc2ccccc2[nH]1` as the compound, how does the % Hoechst-high responders read?
**A.** 3.67%

**Q.** And the % tubulin-high responders?
**A.** 2.45% (inactive)

**Q.** What about the toxicity of the same compound?
**A.** 20.5%

**Q.** Which % Hoechst-high responders does the source give for `Cc1cc(C)c(C#N)c(SCC(=O)Nc2ccccc2)n1` here?
**A.** 2.87%

**Q.** What about the % tubulin-high responders of the same compound?
**A.** 3.04% (inactive)

**Q.** And the toxicity?
**A.** 8.63%

**Q.** For `CCOC(=O)/C(=C\c1ccc([N+](=O)[O-])cc1)C(=O)c1cc(C(C)=O)c(Nc2ccccc2)s1`, which % Hoechst-high responders is on record?
**A.** 6.43%

**Q.** What about the % tubulin-high responders of the same compound?
**A.** 24.7% (active)

**Q.** What about the toxicity of the same compound?
**A.** 66.1%

**Q.** What does the source list for `CCCCC(=O)NNC(=S)NC(=O)C(c1ccccc1)c1ccccc1`?
**A.** % Hoechst-high responders: 1.83%; % tubulin-high responders: 2.83% (inactive); toxicity: 2.74%

**Q.** What does the source list for `Cc1onc(C(=O)NCc2ccc(F)cc2)c1[N+](=O)[O-]`?
**A.** % Hoechst-high responders: 1.75%; % tubulin-high responders: 2.95% (inactive); toxicity: 6.2%

**Q.** What does the source list for `CC(=O)c1ccc(S(=O)(=O)Nc2ccc(C(=O)NCC(c3ccccc3)N(C)C)cc2)cc1` (stereo unspecified)?
**A.** % Hoechst-high responders: 1.41%; % tubulin-high responders: 1.91% (inactive); toxicity: 3.99%

**Q.** Which results are given for `Cn1cnnc1SCC(=O)Nc1ccc(N2CCOCC2)cc1`?
**A.** % Hoechst-high responders: 3.45%; % tubulin-high responders: 1.73% (inactive); toxicity: 7.15%

**Q.** For `CCN(CC)S(=O)(=O)c1ccc(N(C)CCc2ccc(OC)c(OC)c2)nc1`, which % Hoechst-high responders is on record?
**A.** 1.73%

**Q.** And the % tubulin-high responders?
**A.** 5.42% (inactive)

**Q.** And the toxicity?
**A.** 7.66%

**Q.** Which % Hoechst-high responders does the source give for `O=C(CN1CCN(Cc2ccc(F)cc2Cl)C1=O)NCc1cccs1` here?
**A.** 1.49%

**Q.** And the % tubulin-high responders?
**A.** 1.68% (inactive)

**Q.** And the toxicity?
**A.** 2.53%

**Q.** With `COc1cc(/C=C(\C#N)c2nc3c(s2)CC(C)CC3)ccc1O` (stereo unspecified) as the compound, how does the % Hoechst-high responders read?
**A.** 2.11%

**Q.** What about the % tubulin-high responders of the same compound?
**A.** 1.86% (inactive)

**Q.** And the toxicity?
**A.** 0.488%

**Q.** With `CSc1nc2ccc(NC(=O)c3c(F)cccc3F)cc2s1` as the compound, how does the % Hoechst-high responders read?
**A.** 3.31%

**Q.** What about the % tubulin-high responders of the same compound?
**A.** 2.54% (inactive)

**Q.** What about the toxicity of the same compound?
**A.** 0.69%

**Q.** With `NS(=O)(=O)c1ccc(CCNC(=O)CCCn2c(SCC(=O)N3CCCC3)nc3ccsc3c2=O)cc1` as the compound, how does the % Hoechst-high responders read?
**A.** 2.7%

**Q.** And the % tubulin-high responders?
**A.** 1.43% (inactive)

**Q.** And the toxicity?
**A.** 6.34%

**Q.** What does the source list for `COC(=O)C1=C(Nc2ccc(C)cc2)C=C(C)C(C(=O)OC)C1c1ccc(F)cc1` (stereo unspecified)?
**A.** % Hoechst-high responders: 21.1%; % tubulin-high responders: 34.1% (active); toxicity: 39.5%

**Q.** What does the source list for `CCOc1ccc(Br)cc1S(=O)(=O)Nc1ccc(C(=O)OC(C)C(=O)N(C)c2ccccc2)cc1` (stereo unspecified)?
**A.** % Hoechst-high responders: 0.626%; % tubulin-high responders: 6.66% (inactive); toxicity: 0.658%

**Q.** What does the source list for `CCOc1ccc(C2C(C(=O)NC)=C(C)Nc3nc4ccccc4n32)cc1OC` (stereo unspecified)?
**A.** % Hoechst-high responders: 1.52%; % tubulin-high responders: 3.35% (inactive); toxicity: 7.37%

**Q.** What does the source list for `CCCC(=O)Nc1nc2ccc(NC(=O)c3cccnc3)cc2s1`?
**A.** % Hoechst-high responders: 19.5%; % tubulin-high responders: 35.9% (active); toxicity: 55.8%

**Q.** For `COc1ccc(NC(=O)CSc2nnc(-c3ccccc3F)n2C2CC2)cc1S(N)(=O)=O`, which % Hoechst-high responders is on record?
**A.** 2.54%

**Q.** And the % tubulin-high responders?
**A.** 1.8% (inactive)

**Q.** What about the toxicity of the same compound?
**A.** 10.7%

**Q.** Which % Hoechst-high responders does the source give for `COC(=O)C1=C(Nc2ccc(OC)cc2)C=C(C)C(C(=O)OC)C1c1ccc(C)cc1` (stereo unspecified) here?
**A.** 1.91%

**Q.** What about the % tubulin-high responders of the same compound?
**A.** 2.3% (inactive)

**Q.** And the toxicity?
**A.** 12.1%

**Q.** Which results are given for `CC(=O)c1ccc(Oc2cc(C)nc(-n3nc(C)cc3C)n2)cc1`?
**A.** % Hoechst-high responders: 57.9%; % tubulin-high responders: 17.9% (active); toxicity: 18.9%

**Q.** For `CCOC(=O)C1=C(C)Nc2nc3ccccc3n2C1c1cccs1` (stereo unspecified), which % Hoechst-high responders is on record?
**A.** 2.61%

**Q.** What about the % tubulin-high responders of the same compound?
**A.** 1.67% (inactive)

**Q.** What about the toxicity of the same compound?
**A.** 7.26%

**Q.** What does the source list for `Cc1cc2cc3c(cc2nc1SCC(=O)Nc1c(C)cccc1C)CCC3`?
**A.** % Hoechst-high responders: 34.5%; % tubulin-high responders: 47% (active); toxicity: 36.2%

**Q.** Which results are given for `O=C(NNC(=S)NCc1ccco1)C(c1ccccc1)c1ccccc1`?
**A.** % Hoechst-high responders: 2.12%; % tubulin-high responders: 1.06% (inactive); toxicity: 3.3%

**Q.** With `Cc1cccc(NC(=O)c2sc(-c3ccccc3)nc2-c2ccc([N+](=O)[O-])cc2)c1` as the compound, how does the % Hoechst-high responders read?
**A.** 5.34%

**Q.** What about the % tubulin-high responders of the same compound?
**A.** 2.13% (inactive)

**Q.** What about the toxicity of the same compound?
**A.** 9.44%

**Q.** Which results are given for `CCOc1cccc(-c2nnc3sc(COc4ccc(OC)cc4)nn23)c1`?
**A.** % Hoechst-high responders: 1.53%; % tubulin-high responders: 1.43% (inactive); toxicity: 2.39%

**Q.** For `N/C(=N\OS(=O)(=O)c1cccc([N+](=O)[O-])c1)c1ccncc1`, which % Hoechst-high responders is on record?
**A.** 2%

**Q.** And the % tubulin-high responders?
**A.** 1.6% (inactive)

**Q.** What about the toxicity of the same compound?
**A.** 1.69%

**Q.** Which results are given for `CCCCCCCC1(C)NC(=O)N(CC(=O)Nc2cc(C)on2)C1=O` (stereo unspecified)?
**A.** % Hoechst-high responders: 2.15%; % tubulin-high responders: 3.92% (inactive); toxicity: 9.17%

**Q.** For `Cc1ccc(S(=O)(=O)N(C)C)cc1NC(=O)COC(=O)C1COc2ccccc2O1` (stereo unspecified), which % Hoechst-high responders is on record?
**A.** 2.45%

**Q.** What about the % tubulin-high responders of the same compound?
**A.** 3.07% (inactive)

**Q.** What about the toxicity of the same compound?
**A.** 5.9%

**Q.** For `CCOC(=O)c1nc(-c2ccc3c(c2)OCO3)[nH]c1C`, which % Hoechst-high responders is on record?
**A.** 10.2%

**Q.** And the % tubulin-high responders?
**A.** 26.6% (active)

**Q.** And the toxicity?
**A.** 43%

**Q.** Which % Hoechst-high responders does the source give for `Cc1ccc(-c2cc(C(=O)N/N=C/C=C/c3ccco3)c3ccccc3n2)cc1C` here?
**A.** 1.03%

**Q.** What about the % tubulin-high responders of the same compound?
**A.** 1.52% (inactive)

**Q.** And the toxicity?
**A.** 10.1%

**Q.** With `Nc1ccc(Nc2ccccc2)cc1` as the compound, how does the % Hoechst-high responders read?
**A.** 2.02%

**Q.** And the % tubulin-high responders?
**A.** 3.57% (inactive)

**Q.** What about the toxicity of the same compound?
**A.** 3.51%

**Q.** Which % Hoechst-high responders does the source give for `Nc1ncc(-c2cc3ccccc3oc2=O)s1` here?
**A.** 2.39%

**Q.** And the % tubulin-high responders?
**A.** 5.77% (inactive)

**Q.** And the toxicity?
**A.** 5%

**Q.** Which % Hoechst-high responders does the source give for `Cc1cccc(C)c1NC(=O)C(c1ccccc1)N1CC(=O)Nc2ccccc21` (stereo unspecified) here?
**A.** 2.09%

**Q.** And the % tubulin-high responders?
**A.** 3.96% (inactive)

**Q.** And the toxicity?
**A.** 8.51%

**Q.** Which % Hoechst-high responders does the source give for `O=C(Nc1ccn(Cc2ccccc2)n1)c1cccc(F)c1` here?
**A.** 3.02%

**Q.** What about the % tubulin-high responders of the same compound?
**A.** 4.62% (inactive)

**Q.** And the toxicity?
**A.** 3.61%
